Only some compounds are listed: those with a hit (about 8% of all), similar ones and a draw of the others.
RORg inh: inhibitors of mouse ROR gamma transcriptional activity. Drosophila S2 Gal4-RORgamma UAS-luciferase reporter, 20 h. Potency, µM (top dose mostly 53.6 µM), inactives show at the top dose activity change, negative = inhibition, most hits filed as inhibitors. 5.4% of 310,000 active. AID 2551; further: potency means the concentration at half of the fitted maximal effect; nearly all actives have a fitted effect of over 60% in size
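Stable Schneider cell line, Gal4 DNA-binding domain fused to ROR gamma, UAS-luciferase. Cmpd 1 hr RT → CuSO4 700 uM final → 20 hr RT → luciferase reagent 10 min → luminescence.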
TSHR antagonist: antagonists of human thyroid stimulating hormone receptor | P16473 | TSHR-expressing cells, TSH-stimulated cAMP HTRF, 2 h; hits give low values | activity change, negative = inhibition, % at 11.5 µM | 0.2% of 330,000 active | AID 504810;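 active means activity change below a set negative limit, meaning inhibition stronger than a set level, cut at about -70% in these data; inconclusive means activity change between two set negative limits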
Target sequence (P16473 whole entry, looked up): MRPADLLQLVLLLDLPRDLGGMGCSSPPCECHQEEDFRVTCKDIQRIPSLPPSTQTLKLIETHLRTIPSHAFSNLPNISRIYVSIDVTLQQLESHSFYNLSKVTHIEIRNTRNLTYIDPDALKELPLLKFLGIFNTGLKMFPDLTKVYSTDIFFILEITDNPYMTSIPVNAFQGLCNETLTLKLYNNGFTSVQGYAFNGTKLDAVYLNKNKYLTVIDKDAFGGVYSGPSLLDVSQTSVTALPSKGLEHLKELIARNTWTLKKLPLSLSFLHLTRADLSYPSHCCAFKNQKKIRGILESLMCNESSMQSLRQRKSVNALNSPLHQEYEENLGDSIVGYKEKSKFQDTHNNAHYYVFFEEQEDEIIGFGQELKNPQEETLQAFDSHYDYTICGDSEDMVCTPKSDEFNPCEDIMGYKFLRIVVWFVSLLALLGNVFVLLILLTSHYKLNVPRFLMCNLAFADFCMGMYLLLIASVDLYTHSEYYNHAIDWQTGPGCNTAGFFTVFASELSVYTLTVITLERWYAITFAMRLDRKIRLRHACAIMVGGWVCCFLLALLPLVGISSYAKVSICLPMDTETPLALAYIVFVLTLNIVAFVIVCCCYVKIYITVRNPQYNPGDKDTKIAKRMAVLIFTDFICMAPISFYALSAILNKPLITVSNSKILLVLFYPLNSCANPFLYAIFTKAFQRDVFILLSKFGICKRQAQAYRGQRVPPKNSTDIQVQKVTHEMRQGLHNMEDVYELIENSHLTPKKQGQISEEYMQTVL
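TSHR-expressing cells were treated with compounds, then stimulated with TSH at EC80 (4nM final) for 2 hours at 37 deg C. Cellular cAMP was measured by HTRF competition between lysate cAMP and cAMP-d2 for a cryptate-labelled anti-cAMP antibody.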
Coupling enz: counter-screen for Giardia aldolase inhibitors: coupling enzyme system; 0.67% of 290,000 active; activity change, negative = inhibition, % at 58.2 µM, hits read low; coupling enzyme system counterscreen, AmpLite Red fluorescence; in the data active means activity change below about -30%
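First, compound is pin-transferred into glyceraldehyde-3-phosphate coupling-enzyme reagent at 57.5 uM final and held 10 min at RT. Next, substrate, coupling system and AmpLite Red are added. After 20 min RT, fluorescence (525/598 nm) is read.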
ELG1 DNA repair: inhibitors of ELG1-dependent DNA repair in HEK293T cells. HEK293T ELG1-luciferase reporter, luminescence, 16 h; DNA damage induced by 5-fluorouridine. AID 504467. 2.3% of 330,000 active. Potency, µM (top dose mostly 46.1 µM), for inactives: at the top dose activity change, negative = inhibition, usual class: inhibitors; further: potency means the concentration at half of the fitted maximal effect; nearly all actives have a fitted effect of over 55% in size
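DMSO vehicle served as the neutral condition. Each well held 2,000 cells given 5-fluorouridine plus compound; after 16 hr at 37 °C/5% CO2, ONE-Glo was added and luciferase measured 30 min later.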
VP16 counter: counter-screen for ROR gamma inhibitors: Gal4-VP16 reporter. Drosophila S2 Gal4-VP16 UAS-luciferase, luminescence, 20 h. Potency, µM (doses to about 53.6 µM), without a hit: at the top dose activity, negative = inhibition, most hits filed as inhibitors. 3.5% of 310,000 active. AID 2546;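 further: Gal4-VP16 expression switched on by copper sulfate through the metallothionein promoter; potency means the concentration at half of the fitted maximal effect; nearly all actives have a fitted effect of over 50% in size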
* marks the source's active call; other numbers are inactive results; ? = inconclusive; nt = no result shown; [ ] = another dose, or the depositor's remark. Unless noted, the call rests on the fitted dose curve; in most records, active means well fitted curve in the direction sought with a large enough effect; inconclusive means small, poorly fitted or top-dose-only effect, or another doubt; inactive means no such curve, though single readings can be large; an effect the other way counts as inactive or inconclusive. On the % scale 0 is the no-effect control and ±100 the full control effect.

SMILES	RORg inh	TSHR antagonist	Coupling enz	ELG1 DNA repair	VP16 counter
COc1ccc(NC(=O)CSc2nnc3ccc(-c4ccncc4)nn23)cc1	nt	-0.4	nt	8.2µM*	nt
CCCn1c(NC(=O)c2ccccc2Br)nc2ccccc21	0.355µM*	7.1	-0.1	0.0%	2.82µM*
CCOc1ccc2nc(SC3CC(=O)N(c4ccc(C)cc4)C3=O)sc2c1 (stereo not drawn)	-0.2%	-22.9	-0.4	?	-17.8%
Cc1onc(-c2ccccc2)c1C(=O)N/N=C/c1ccc([N+](=O)[O-])s1	11.2µM*	-5.8	0.2	?	11.2µM*
COc1ccccc1-c1cc(C(=O)N/N=C/c2ccoc2)c2ccccc2n1	11.2µM*	12.0	6.9	?	?
COc1ccccc1NC(=S)Nc1ccccn1	1.58µM*	-1.4	-0.5	5.8%	3.55µM*
COc1cccc(C2=NN(C(=O)c3ccccc3)C(O)(C(F)(F)F)C2)c1 (stereo not drawn)	10µM*	3.1	-0.8	-10.5%	?
O=C(CN1CCCCC1)NNc1nc(-c2ccccc2)c2cc(Cl)ccc2n1	5.01µM*	-4.8	-1.7	1.8%	3.98µM*
C[C@H]1COC(=O)O1	-6.2%	nt	-2.9	nt	-0.6%
COc1ccccc1Nc1ccc(Nc2ccccc2OC)nn1	84.8%	-1.8	2.4	?	4.9%
COCn1c(=O)c2c(nc(SC3=NCCS3)n2Cc2ccccc2C)n(COC)c1=O	-28.7%	-3.9	-11.8	18.4µM*	2.2%
CCn1nc(C(=O)NNC(=O)CCOc2cc(C)ccc2C)c2ccccc2c1=O	-27.1%	3.0	3.5	-15.0%	13.7%
COc1ccc(NS(=O)(=O)c2cccc(C(=O)N/N=C(\C)c3ccc(-n4ccnc4)cc3)c2)cc1	17.8%	12.9	-46.0*	-2.2%	-8.4%
O=S(=O)(NC(=S)c1ccccc1)c1ccc(Cl)cc1	?	-2.6	21.4	-26.6%	-27.9%
CN(C)C(=O)NC1CCCCCCC1	-3.9%	nt	0.3	nt	-7.8%
O=C(CN1CCN(c2ccccc2)CC1)Nc1nnc(-c2ccccc2)s1	?	-8.4	0.0	12.4%	-29.6%
CCCCc1cc(=O)oc2cc(C)cc(O)c12	?	-12.6	-0.8	-6.3%	?
O=C(c1cnn(C(=O)c2ccco2)c1)c1cc(F)ccc1O	nt	32.3	nt	?	nt
CCOCCCNC(=O)/C(C#N)=C/c1ccc(Cl)c([N+](=O)[O-])c1	12.6µM*	-8.6	1.4	?	?
CCCn1c(CCNC(=O)c2ccco2)nc2ccccc21	-3.6%	0.1	1.9	-12.7%	5.0%
COCCOc1ccc(C(F)(F)F)cc1NC(=O)COC(=O)c1cc([N+](=O)[O-])ccc1N1CCOCC1	1.9%	-7.4	-3.9	?	6.6%
O=C(NCC1CCCO1)c1csc(Nc2cccc3ccccc23)n1 (stereo not drawn)	11.2µM*	17.7	-0.1	?	-9.8%
O=C(NC1CCCCC1)c1ccc(-c2cccc([N+](=O)[O-])c2)o1	?	-8.1	1.9	?	-28.0%
O=C(Nc1ccccc1)c1ccc(N2CCN(c3ccccn3)CC2)c(S(=O)(=O)N2CCOCC2)c1	24.7%	-14.6	3.6	?	4.6%
N/C(=N\OC(=O)c1ccccc1Cl)c1ccncc1	?	-48.1	1.7	23.1µM*	?
SMILES	RORg inh	TSHR antagonist	Coupling enz	ELG1 DNA repair	VP16 counter
CS/C(N)=N/N=C/c1cc(Br)cc(Br)c1O	0.631µM*	9.9	1.2	1.3%	2.51µM*
COc1ccc(N2CC(C(=O)NNC(=O)c3ccc(Br)cc3)CC2=O)c(OC)c1 (stereo not drawn)	nt	4.0	nt	-3.9%	nt
O=[N+]([O-])c1cccc(C2=NC(c3ccccc3)CO2)c1 (stereo not drawn)	-1.3%	2.8	-0.1	?	-12.1%
Cc1ccc(Sc2ccc([N+](=O)[O-])cc2[N+](=O)[O-])nc1	-43.3%	8.6	-7.0	14.6%	?
c1ccc(-c2nccnc2-c2ccccc2)cc1	-8.5%	-4.5	-1.1	-1.5%	-3.7%
COc1ccc2c(c1)C(=O)[C@@H](OC(=O)N[C@H]1CCCc3ccccc31)[C@H](c1ccc(OC)c(Br)c1)O2	11.7%	nt	-0.1	nt	-2.8%
CCc1ccccc1NC(=O)CSc1nnc(-c2cc(C)[nH]n2)n1N	-19.1%	-4.9	nt	1.3%	-4.0%
Oc1c(Br)cc(Br)cc1/C=N/n1c(-c2ccccc2)n[nH]c1=S	?	-9.8	0.2	-21.8%	?
Cc1nc(C(=O)NNC(=O)c2ccc(C(F)(F)F)cc2)cs1	5.01µM*	-2.4	4.3	-9.6%	?
COc1cc(OC)cc(-c2nnc(SCc3ccc(C(=O)O)cc3)o2)c1	29.2%	-17.8	11.3	1.8%	-6.2%
COc1cc(C[C@H]2C(=O)OC[C@@H]2Cc2ccc(OC)c(OC)c2)ccc1O	6.31µM*	nt	2.9	nt	1.12µM*
CC(=O)Nc1ccc(S(=O)(=O)Oc2ccc(N3C(=O)C4CCCCC4C3=O)cc2)cc1 (stereo not drawn)	?	-27.3	2.3	5.3%	12.6µM*
Cc1cccc(NC(=O)CSc2cccc3cccnc23)c1C	-39.3%	-4.1	0.1	-2.0%	-8.3%
CCCCCCn1c2c(c(=N)c3c1CCC3)CCC2	11.2µM*	-23.6	0.5	?	11.2µM*
CCn1cc(CN2CCC(n3nccc3NC(=O)c3ccccc3C)CC2)cn1	-6.9%	-8.0	2.2	1.5%	0.9%
COc1cc(S(=O)(=O)N2CCOCC2)cc(C(=O)OCC(=O)NC2CCCCC2)c1OC	nt	1.7	nt	-7.8%	nt
CCCCc1ccc(NC(=S)Nc2ccc(Cl)c(S(=O)(=O)N(C)C)c2)cc1	11.2µM*	-4.2	-1.0	12.2%	?
CC(C)C[C@H](NC(=O)c1nc[nH]c1C(=O)NCC(=O)OC(C)(C)C)C(=O)OCc1ccccc1	3.98µM*	1.1	-7.2	-2.7%	17.8µM*
CCc1nc(NCc2ccccn2)c2oc3ccccc3c2n1	30.4%	-28.5	-2.8	18.4µM*	?
COc1cccc([C@@H]2Oc3ccc(OC)cc3C(=O)[C@H]2OC(=O)NC2CCCC2)c1	6.9%	nt	-2.0	nt	0.6%
CC(C)C[C@@H](NC(=O)[C@@H](O)[C@H](N)Cc1ccccc1)C(=O)O	0.9%	nt	1.7	nt	2.4%
Cc1ccc(Cn2ncc3c(N4CCN(c5ccc(C)cc5)CC4)ncnc32)cc1	4.0%	-7.0	2.3	-19.9%	-2.3%
CC(C)Cc1nc2oc3c(NCC4CCCO4)ncnc3c2c2c1CCC2 (stereo not drawn)	-3.8%	-13.2	0.8	11.6µM*	4.5%
